Gli-Sufu antag: Gli-Sufu pathway antagonism; hit rate 0.74% among 340,000; Sufu-KO-LIGHT fibroblasts, Gli luciferase reporter luminescence; inhibition, % at 5 µM;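 active means inhibition above about 55%, limit read from the data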;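 further: 0% = DMSO-treated cells and 100% = wells with medium but no cells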
Mdm2-MdmX inh: inhibitors of human Mdm2/MdmX interaction | O15151+Q00987 | inhibition, % at 8 µM | hit rate 3% among 330,000 | SaOS-2 split-luciferase Mdm2/MdmX complementation, luminescence;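 active means inhibition of at least 50% at 8 µM in the primary screen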
Target sequence (O15151 whole entry, looked up): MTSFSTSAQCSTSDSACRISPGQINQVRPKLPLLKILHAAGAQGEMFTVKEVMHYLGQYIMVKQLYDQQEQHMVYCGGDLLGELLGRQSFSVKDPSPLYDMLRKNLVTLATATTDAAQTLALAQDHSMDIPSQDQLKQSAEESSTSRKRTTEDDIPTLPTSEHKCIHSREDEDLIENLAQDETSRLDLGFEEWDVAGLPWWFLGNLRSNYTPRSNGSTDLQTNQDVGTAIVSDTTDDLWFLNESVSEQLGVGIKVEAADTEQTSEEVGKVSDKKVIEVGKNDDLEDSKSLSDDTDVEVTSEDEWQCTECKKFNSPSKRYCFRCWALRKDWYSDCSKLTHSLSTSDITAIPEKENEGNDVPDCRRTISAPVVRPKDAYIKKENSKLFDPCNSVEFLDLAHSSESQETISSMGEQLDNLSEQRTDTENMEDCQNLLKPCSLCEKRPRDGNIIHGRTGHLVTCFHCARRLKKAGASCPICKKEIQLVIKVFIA
Target sequence (Q00987 whole entry, looked up): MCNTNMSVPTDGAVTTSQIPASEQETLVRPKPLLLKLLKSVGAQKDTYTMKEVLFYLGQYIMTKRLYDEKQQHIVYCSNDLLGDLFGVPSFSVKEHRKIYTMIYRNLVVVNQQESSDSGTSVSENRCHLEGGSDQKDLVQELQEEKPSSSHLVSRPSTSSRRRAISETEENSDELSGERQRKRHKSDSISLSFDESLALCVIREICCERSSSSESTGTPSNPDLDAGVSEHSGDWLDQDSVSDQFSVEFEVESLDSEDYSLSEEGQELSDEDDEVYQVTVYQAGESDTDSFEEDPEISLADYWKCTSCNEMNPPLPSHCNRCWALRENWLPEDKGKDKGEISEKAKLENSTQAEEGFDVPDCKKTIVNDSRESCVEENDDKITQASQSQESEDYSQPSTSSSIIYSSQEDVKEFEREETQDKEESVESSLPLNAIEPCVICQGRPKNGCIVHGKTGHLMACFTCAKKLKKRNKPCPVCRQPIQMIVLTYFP
PAX8 inh HTS: lowers PAX8-driven luciferase in RMG-I cells | inhibition, % at 12.6 µM | AID 652154 | RMG-I TPO-luciferase reporter, SteadyGlo, 24 h | hit rate 1.2% among 360,000;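 active means mean replicate inhibition at least 60% with every replicate also reaching 60%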;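 further: luciferase light reporting Pax8 driven TPO promoter activity; plate controls were median of neutral control wells for no effect and mitoxantrone controls for full effect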
Shn3 inh set2: inhibitors of Schnurri-3 3'UTR reporter in osteoblasts. inhibition, % at 12.5 µM. hit rate 0.52% among 360,000. AID 588674. Clone20 osteoblast Shn3 3'UTR firefly luciferase, 24 h;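 active means mean inhibition of at least 75% with every replicate also reaching 75%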;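 further: 0% = median of neutral control wells and 100% = pilot-screen positive control compound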
Beta cell apopt: beta cell apoptosis inhibition; INS-1E cytokine-induced death, ATP luminescence, 48 h; percent of positive-control rescue, neutral wells zero; protection from apoptosis, % (test concentration not listed); hit rate 0.8% among 300,000; AID 435005;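 active means Every replicate reaches about 75%, or at least half do and their mean reaches it too, limit read from the data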;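 further: 0% = cytokine-treated negative control wells and 100% = positive control rescue; higher means more ATP so stronger rescue from cytokine killing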
CSC inhib: cancer stem cell inhibition; cancer stem cell-like cells viability, luminescence; inhibition, % at 7.5 µM; hit rate 1.1% among 300,000; in the data active means inhibition above about 75%; tested in HMLE shEcad cells
Mdm2 MdmX conf: human Mdm2/MdmX binding inhibition, confirmed | luminescent assay | hit rate 55% among 10,000 | shares compounds with Mdm2-MdmX inh | inhibition, % at 8 µM | AID 489028; in the data active means inhibition above about 40%
Full FLuc ctr: full-length luciferase inhibition in Mdm2/MdmX counter-screen; shares compounds with Mdm2-MdmX inh; SaOS-2 full-length luciferase counterscreen, luminescence; inhibition, % at 8 µM; hit rate 77% among 6,200; AID 504607;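 active means mean inhibition at 8 µM reaching about 37%, which flags the compound as non-specific, limit read from the data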;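 further: p53-null SaOS-2 cells with luciferase driven by a doxycycline-inducible promoter; compound on cells about two nights before reading with doxycycline added after day one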
Active calls of the source: *; nt = not tested or not shown. A selection: hits, their analogues and other compounds. The true share with any hit is near 4%.

SMILES	Gli-Sufu antag	Mdm2-MdmX inh	PAX8 inh HTS	Shn3 inh set2	Beta cell apopt	CSC inhib	Mdm2 MdmX conf	others
O=C(/C=C/c1ccc2c(c1)OCO2)c1c(O)n(CCc2ccccc2)c(=O)[nH]c1=O	4.3	65.0*	6.8	-8.8	-11.9	56.2	25.6
COC(=O)[C@H]1[C@H](CO)[C@H]2Cn3c(cccc3=O)[C@@H]1N2Cc1nccs1	nt	nt	-1.1	nt	nt	nt	nt
O=[N+]([O-])c1ccc(N2CCNCC2)cc1N1CCCCCC1	10.6	11.7	22.3	23.2	-5.9	8.5	nt
Cc1cc(C)n(-c2ccc(NN=C(C#N)C#N)cc2)n1	26.8	62.4*	11.2	11.1	-11.8	31.9	58.5*	Full FLuc ctr=57.2*
C[C@]12CC[C@H](O)CC1=CCC1C2CC[C@]2(C)C(=O)[C@H](Br)CC12 (stereo partly specified)	5.2	50.0*	17.8	4.3	-22.7	3.6	-10.4
Cc1cc(C)cc(N2C(=O)NC(=O)/C(=C\c3cccn3-c3ccc(Cl)cc3)C2=O)c1	-1.8	68.6*	nt	29.8	-3.7	nt	56.5*	Full FLuc ctr=78.9*
Cc1ccc(-n2c(O)c(/C=C/C=Nc3ccccc3)c(=O)[nH]c2=O)cc1	-1.1	-37.6	18.3	-0.2	nt	nt	nt
CC(C)[C@H]1C(=O)O[C@H](C(C)C)C(=O)N(C)[C@@H](C(C)C)C(=O)O[C@H](C(C)C)C(=O)N(C)[C@@H](C(C)C)C(=O)O[C@H](C(C)C)C(=O)N1C	83.8*	95.3*	nt	89.8*	109.0*	-7.3	88.2*	Full FLuc ctr=48.5*
C1=NCCc2c1[nH]c1ccccc21	16.5	52.4*	51.7	-22.1	nt	-4.4	-54.1
O=C(O)C[C@@H]1CC[C@H]2NC[C@@H](O)COC[C@@H]2O1	nt	nt	0.5	nt	nt	nt	nt
COC(=O)[C@H]1[C@H](CO)[C@H]2Cn3c(ccc(-c4cccnc4)c3=O)[C@@H]1N2CCc1ccccc1	nt	nt	2.2	nt	nt	nt	nt
CCC(=O)N1[C@@H]2Cn3c(ccc(-c4cccc(F)c4)c3=O)[C@H]1[C@@H](C(=O)OC)[C@@H]2CO	nt	nt	-3.1	nt	nt	nt	nt
CCOC(=O)c1c(C)n(Cc2ccccc2)c2ccc(OCC(O)CNC(C)(C)C)cc12 (stereo unspecified)	16.9	50.9*	40.9	2.8	8.2	-3.7	26.5
CCOC(=O)c1c(C)n(Cc2ccccc2)c2ccc(OCC(O)Cn3nc(C)nc3C)cc12 (stereo unspecified)	nt	-2.3	3.3	-3.1	nt	-9.4	nt
c1ccc2c(c1)CSc1ccccc1C2C1=NCCN1 (stereo unspecified)	1.8	2.6	1.3	-8.9	-5.1	-1.0	nt
O=C(Cc1cccnc1)N1CCCCN2[C@H](CO)[C@@H](c3ccc(C#CC4CCCC4)cc3)[C@H]2C1	nt	nt	0.9	nt	nt	nt	nt
O=C(Cc1ccccn1)N1CCCCN2[C@@H](CO)[C@H](c3ccc(-c4ccc(F)cc4)cc3)[C@@H]2C1	nt	nt	-0.7	nt	nt	nt	nt
N#CC(C#N)=NNc1ccc(-n2ccc(C(F)(F)F)n2)cc1	76.2*	93.9*	93.8*	nt	101.6*	64.3	73.1*	Full FLuc ctr=31.2
NC(N)=N/N=C/c1cn(-c2ccccc2)nc1-c1cccs1	7.3	99.5*	17.2	0.0	104.9*	-13.7	94.0*	Full FLuc ctr=57.4*
Cc1ccc(/C=C2\C(=O)NC(=S)N(c3ccc(F)cc3)C2=O)s1	-25.7	79.9*	-112.8	34.7	-11.0	28.3	4.4
C[C@H]1CCC/C=C/[C@@H]2C[C@H](O)C[C@H]2[C@H](O)/C=C/C(=O)O1	88.9*	97.0*	109.5*	97.0*	116.9*	100.3*	98.5*	Full FLuc ctr=47.7*
O=[N+]([O-])c1ccc(NC2CCN(Cc3ccccc3)CC2)c2ccncc12	34.0	63.9*	28.4	15.9	-1.7	0.3	35.9
Brc1ccc2c(c1)C(OC1CN3CCC1CC3)c1ccccc1CS2 (stereo unspecified)	9.8	80.2*	nt	5.3	7.5	-1.0	66.8*	Full FLuc ctr=33.8
CCCCCCC(=O)N/N=C/c1c(O)n(CCc2ccccc2)c(=O)[nH]c1=O	2.4	59.1*	-16.4	6.5	17.6	10.3	35.8
O=C(O)[C@H]1[C@H](CO)[C@H]2Cn3c(ccc(-c4cccc(F)c4)c3=O)[C@@H]1N2CCc1ccccc1	nt	nt	-3.0	nt	nt	nt	nt
SMILES	Gli-Sufu antag	Mdm2-MdmX inh	PAX8 inh HTS	Shn3 inh set2	Beta cell apopt	CSC inhib	Mdm2 MdmX conf	others
COC(=O)C(Cc1ccc(N(CCCl)CCCl)cc1)N=Cc1ccccc1O (stereo unspecified)	63.8*	92.7*	97.0*	54.1	105.9*	83.0*	83.1*	Full FLuc ctr=59.2*
O=C(Cc1cccnc1)N1CCCCN2[C@H](C1)[C@@H](c1ccc(/C=C/c3ccccc3)cc1)[C@@H]2CO	nt	nt	-9.8	nt	nt	nt	nt
COC(=O)C[C@H]1CC[C@H]2NC[C@H](O)COC[C@@H]2O1	nt	nt	5.5	nt	nt	nt	nt
O=C1CNC[C@@H]2[C@@H](c3ccc(Br)cc3)[C@H](CO)N12	nt	nt	-21.1	nt	nt	nt	nt
COc1ccc(-c2ccc([C@H]3[C@@H](CO)N4CCCCN(C(=O)Cc5ccccc5)C[C@H]34)cc2)cc1	nt	nt	0.2	nt	nt	nt	nt
CCCCCCC(=O)N/N=C/c1c(O)n(C(C)CC)c(=S)[nH]c1=O (stereo unspecified)	0.5	57.5*	15.0	14.6	7.3	16.0	14.3
Cc1ccc(S(=O)(=O)NP(=O)(Oc2ccccc2)Oc2ccccc2)cc1	1.4	12.0	nt	-6.6	-5.6	9.4	nt
Cc1nn(C)cc1/C=C1/CC2C3CC=C4CC(O)CCC4(C)C3CCC2(C)C1=O (stereo unspecified)	2.8	34.7	nt	-6.6	nt	-12.7	nt
COc1cc2nc(CN3CC=C(c4ccccc4)CC3)[nH]c(=O)c2cc1OC	-88.3	78.6*	34.2	-72.1	1.0	89.8*	68.4*	Full FLuc ctr=113.0*
CN1C(=O)/C(=C/c2cccn2-c2ccc3ccccc3c2)C(=O)NC1=S	-0.1	100.5*	nt	28.5	-12.0	43.3	23.6
C[C@]12CC[C@H](O)CC1=CC[C@@H]1[C@@H]2CC[C@]2(C)C(=O)CC[C@@H]12	18.4	12.7	-2.4	-6.7	-4.7	-10.3	nt
